From PubChem BioAssay
The source made the active and inactive calls.

These compounds were tested against Homeobox protein Hox-A13 (Mus musculus) (UniProt Q62424) (assay: inhibitors of HoxA13-DNA binding, primary screen, biochemical, fluorescence polarization, labeled oligonucleotide (AID 1185)). Details: 15 min, higher = more signal, called active from +8 up or from −8 down.
Sequence of Homeobox protein Hox-A13 (Mus musculus) (Q62424 whole entry, looked up): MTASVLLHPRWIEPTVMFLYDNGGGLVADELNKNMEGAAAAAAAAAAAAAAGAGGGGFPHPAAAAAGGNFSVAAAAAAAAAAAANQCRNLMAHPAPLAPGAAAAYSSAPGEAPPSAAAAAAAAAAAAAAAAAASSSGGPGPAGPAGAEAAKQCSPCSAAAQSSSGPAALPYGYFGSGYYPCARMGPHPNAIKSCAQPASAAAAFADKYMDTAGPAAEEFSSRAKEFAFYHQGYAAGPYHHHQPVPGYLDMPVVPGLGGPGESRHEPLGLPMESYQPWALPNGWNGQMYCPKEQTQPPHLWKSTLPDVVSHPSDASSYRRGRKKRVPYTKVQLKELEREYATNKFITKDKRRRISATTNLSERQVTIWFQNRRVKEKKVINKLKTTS

Question: With `COc1cc2c(cc1O)C(c1ccc(CN3CCCC3)cc1)N(Cc1cccc(OC(F)(F)F)c1)CC2` (stereo unspecified) as the compound, how does the z-score read?
Answer: -2.99 (inactive)

Question: Which z-score does the source give for `Cc1c(NC(=O)/C(C#N)=C/c2ccc(Cl)cc2)c(=O)n(-c2ccccc2)n1C` here?
Answer: -3.94 (inactive)

Question: For `COCCOC(=O)N1C(=O)[C@@]2(c3cc(C#CC4(O)CCCCCC4)ccc31)[C@H](c1ccccc1OCCO)N1[C@H](c3ccccc3)[C@H](c3ccccc3)OC(=O)[C@H]1[C@@H]2C(=O)N1CCCCCCC1`, which z-score is on record?
Answer: 3.98 (inactive)

Question: For `CN1C(=O)[C@]2(CCS(=O)(=O)c3ccccc3)N=C(c3ccc(OCCCO)cc3)O[C@@H]2c2ccccc21`, which z-score is on record?
Answer: -5.03 (inactive)

Question: Which z-score does the source give for `CCOC(=O)C1=CC[C@@H](c2ccccc2)N(S(=O)(=O)C[Si](C)(C)C)[C@H]1c1ccccc1` here?
Answer: -1.35 (inactive)

Question: For `CCCCN1CC=CC23O[C@@H]4C=CCOC(=O)[C@@H]4[C@H]2C(=O)N(C(CO)C(C)C)[C@@H]3C1=O` (stereo partly specified), which z-score is on record?
Answer: -5.09 (inactive)

Question: For `[N-]=[N+]=NCc1ccccc1C[C@]1(C(=O)N2CCOCC2)N=C(c2ccc(OCCCO)cc2)O[C@H]1c1ccccc1CN=[N+]=[N-]`, which z-score is on record?
Answer: 0.116 (inactive)

Question: With `COCCOC(=O)N1C(=O)[C@@]2(c3cc(C#CC4(O)CCCCCC4)ccc31)[C@H](c1ccc(OCCO)cc1)N1[C@H](c3ccccc3)[C@H](c3ccccc3)OC(=O)[C@H]1[C@@H]2C(=O)N1CCCCCCC1` as the compound, how does the z-score read?
Answer: -13.3 (active)

Question: With `COCCOC(=O)N1C(=O)[C@@]2(c3cc(C#Cc4ccc(OC)cc4)ccc31)[C@H](c1ccc(OCCO)cc1)N1[C@H](c3ccccc3)[C@H](c3ccccc3)OC(=O)[C@H]1[C@@H]2C(=O)N1CCCCCCC1` as the compound, how does the z-score read?
Answer: -15.8 (active)

Question: How did the z-score turn out when `Cc1ccc(S(=O)(=O)N2[C@@H](c3ccccc3)C(C(=O)O)=CC[C@H]2c2ccc(C#N)cc2)cc1` was run?
Answer: -6.06 (inactive)

Question: For `COC(=O)Cn1c(C(=O)N(C)C)cc2c1C[C@H]1CN(C(=O)c3ccccc3)[C@@](Cc3ccc(OC)cc3)(C(=O)OC)[C@@H]21`, which z-score is on record?
Answer: -5.22 (inactive)

Question: How did the z-score turn out when `CCOC(=O)C1=C[C@@H](C(C)(C)C)N(S(=O)(=O)c2ccc(C)cc2)[C@H]1c1ccccc1Cl` was run?
Answer: 0.649 (inactive)

Question: How did the z-score turn out when `Cc1c(-c2ccc(-c3ccc(Cl)c(Cl)c3)o2)nc(-c2ccccc2)c2c1CO[Si]2(C(C)C)C(C)C` was run?
Answer: -1.48 (inactive)

Question: `N[C@@H](Cc1ccccc1)Cn1cc(C2(O)CCCCC2)nn1` was tested. Which z-score did it give?
Answer: -3.59 (inactive)

Question: How did the z-score turn out when `COC(=O)c1c(CC[C@@H](CO)NC(=O)N[C@@H](Cc2ccccc2)Cn2cc(-c3cncn3C)nn2)oc(C(C)=O)c1C(=O)OC` was run?
Answer: -4.35 (inactive)

Question: Which z-score does the source give for `C=C(COC)C(=O)CC[C@@H](OC(C)=O)c1ccc(OCCO)cc1` here?
Answer: -4.63 (inactive)

Question: How did the z-score turn out when `CCOC(=O)C[C@H]1[C@H](OC(=O)Cc2ccc3c(c2)OCO3)[C@@H](NC(=O)c2ccccc2)c2cc(OCCCO)ccc2N1C(=O)Cc1ccc(OC)cc1` was run?
Answer: -3 (inactive)

Question: `COC(=O)[C@@]1(Cc2ccc(OC)cc2)[C@H]2c3cc(C(=O)N(C)C)n(Cc4ccsc4Br)c3C[C@H]2CN1C(=O)c1ccccc1` was tested. Which z-score did it give?
Answer: -1.15 (inactive)

Question: For `CN(C)C(=O)[C@]1(Cc2ccccc2)N=C(c2ccc(OCCCO)cc2)O[C@@H]1c1ccccc1`, which z-score is on record?
Answer: -6.32 (inactive)

Question: With `O=c1cccc(-c2ccccc2C(F)(F)F)o1` as the compound, how does the z-score read?
Answer: -1.43 (inactive)

Question: With `COCCOC(=O)N1C(=O)[C@@]2(c3cc(C#CCCO)ccc31)[C@H](c1ccc(O)cc1)N1[C@H](c3ccccc3)[C@H](c3ccccc3)OC(=O)[C@H]1[C@@H]2C(=O)N1CCc2cc(OC)c(OC)cc2C1` as the compound, how does the z-score read?
Answer: -1.97 (inactive)

Question: With `COCCCNC(=O)[C@@H]1c2ccccc2C(=O)N(Cc2cc(C(F)(F)F)cc(C(F)(F)F)c2)[C@H]1c1ccc(CO)cc1` as the compound, how does the z-score read?
Answer: -3.22 (inactive)

Question: How did the z-score turn out when `CN(C)C(=O)[C@]1(Cc2ccccc2CN=[N+]=[N-])N=C(c2ccc(OCCCO)cc2)O[C@@H]1c1ccccc1N=[N+]=[N-]` was run?
Answer: -1.57 (inactive)

Question: For `C=CC[C@@]12N=C(c3ccc(OCCCO)cc3)O[C@@H]1c1ccccc1N(Cc1ccccc1)C2=O`, which z-score is on record?
Answer: -2.23 (inactive)

Question: Which z-score does the source give for `COCCOC(=O)N1C(=O)[C@@]2(c3cc(C#CC4(O)CCCCCC4)ccc31)[C@H](c1ccc(OCCO)cc1)N1[C@H](c3ccccc3)[C@H](c3ccccc3)OC(=O)[C@H]1[C@@H]2C(N)=O` here?
Answer: -1.87 (inactive)

Question: With `O=C1O[C@H](c2ccccc2)[C@H](c2ccccc2)N2[C@H]1[C@@H](C(=O)N1CCN(c3ncccn3)CC1)[C@]1(C(=O)Nc3ccccc31)[C@H]2c1ccc(O)cc1` as the compound, how does the z-score read?
Answer: -1.2 (inactive)
